Data from ChEMBL document CHEMBL4513216, “Probing the Open Global Health Chemical Diversity Library for Multistage-Active Starting Points for Next-Generation Antimalarials” (ACS Infect Dis, 2020).
The campaign covered roughly 65,000 compounds. About 2,100 (3.2%) showed an effect of 50% or more. The median lay at about -52%. Many of the other results were omitted from the sample, so strong results are more common in it than they were.

The compounds below were run on Plasmodium falciparum (assay: Screen against P. falciparum Asexual Blood Stage (ABS), at 5uM). Settings: tested at 5 uM.
Format: functional, Dd2
In the case of `CC(C)Oc1ccc(CN2CCC(c3n[nH]c4ncccc34)CC2)cc1`, the INHIBITION is reported as -69.9%. For `CC1(C)CC(N(Cc2cccnc2)Cc2cccnc2)CC(C)(C)N1`, the INHIBITION was -5.22%. For `Cn1cc(C[C@H]2[C@H](N3CCOCC3)CCN2c2ncc(F)cn2)cn1`, the INHIBITION was -63.8%. For `Cc1[nH]c2ccccc2c1-c1ccnc(N[C@@H](CO)C(C)C)n1`, the INHIBITION was -9.36%. Compound `O=C1Nc2ccccc2CN(CC=Cc2ccccc2)C12CCNC2` (stereo unspecified) has an INHIBITION of 60.2%. With `Cc1ccccc1CN1CCC(c2nn(CCN)c3nccnc23)C1` (stereo unspecified) the INHIBITION was 60.9%. For `CC(C)CS(=O)(=O)N1CCC2(CN(c3cccc(F)c3)C(=O)CN2C)C1` (stereo unspecified), the INHIBITION was -101%. `COC(=O)CNC(=O)c1nc(-c2ccccc2OC)c2cnccn12` showed an INHIBITION of -115%. `Cc1ncc(CNC(=O)CCOc2ccccc2)c(C2CCCN2C)n1` (stereo unspecified) was tested, and the INHIBITION was -57%. `COCCN1C[C@@H]2CN(C(=O)[C@H]3CCCO3)C[C@@H]2C1=O` gave an INHIBITION of -135%. Compound `COc1ccc(Cn2nnnc2SCC2CCCN(C)C2)cc1` (stereo unspecified) has an INHIBITION of 59.9%. Compound `CC(C)c1noc(CN(Cc2ccccc2)C2CC2)n1` has an INHIBITION of -119%. Compound `c1cnc(N2CCC3(CCN(CC4CCOCC4)CC3)C2)nc1` has an INHIBITION of -30.1%. `O=C1N(CCO)CCCC12CCN(Cc1nnc(C3CC3)o1)C2` (stereo unspecified) showed an INHIBITION of -77.7%. `C[C@@H](O)[C@H](NC(=O)c1csc2nc(-c3ccccc3F)cn12)C(N)=O` showed an INHIBITION of -41.1%. For `OC(CNCCn1cccn1)c1ccc(Br)cc1` (stereo unspecified), the INHIBITION was -6.84%. In the case of `Cn1cc(CN2CCOCC3(CCN(C4CCOCC4)C3)C2)cn1` (stereo unspecified), the INHIBITION is reported as -41.5%. `CN1CCCC1CNC(=O)CCOc1ccc(Cl)cc1` (stereo unspecified) was tested, and the INHIBITION was 67.9%. Compound `COc1ccccc1-c1nccnc1C1CCN(C(C)=O)CC1` has an INHIBITION of -20.5%. `O=S(=O)(c1ccc(Cl)s1)N1CCN(Cc2nc(-c3ccco3)cs2)CC1` showed an INHIBITION of -66%. `CCC(NC(=O)NCc1cccc(N(C)C)n1)c1nccs1` (stereo unspecified) showed an INHIBITION of -84.7%. For `NC1CCCc2c1cnn2-c1cc(F)cc(F)c1` (stereo unspecified), the INHIBITION was 53.6%. `CCN1C[C@H]2[C@@H](C1)N(S(=O)(=O)c1ccccc1F)CC[C@H]2OC` showed an INHIBITION of 48.5%. Work on `CNC(=O)c1nc(CN2CCOC(Cc3ccc(F)cc3)C2)no1` (stereo unspecified) yielded an INHIBITION of 51.7%. `C=Cn1ncc(CN2C[C@@H]3C[C@@H](O)CN3C[C@@H]2Cc2ccccc2)c1C` showed an INHIBITION of -7.65%. Compound `COc1ccc(C2(C(=O)NC3CCc4nccn4C3)CCCC2)cc1` (stereo unspecified) has an INHIBITION of 47.5%. Work on `O=C1N(Cc2ccc(F)cc2)CCCC12CCN(C1CCSCC1)C2` (stereo unspecified) yielded an INHIBITION of 9.56%. With `COc1nccc(N2CC[C@@H](N3CCN(C)CC3)[C@H](O)C2)c1C#N` the INHIBITION was -50.4%. Compound `COc1cc(C2c3c(n[nH]c3C)N=C3COC(=O)C32)cc2c1OCO2` (stereo unspecified) has an INHIBITION of -31.7%. Compound `Cc1cc2c(N3CCC(N(C)CCc4cnn(C)c4)CC3)ncnc2s1` has an INHIBITION of -30.9%. In the case of `Cc1ccc(CN(CCCn2ccnc2)Cc2cc(F)ccc2F)s1`, the INHIBITION is reported as 68.8%. With `c1c(CN2CCCC2)nc2n1CCN(C1CCOCC1)C2` the INHIBITION was -103%. In the case of `Cc1nn(C)c(C)c1C1CCCN1Cc1nc(C)c2ccccc2n1` (stereo unspecified), the INHIBITION is reported as -19.2%. In the case of `CCSc1cncc(NCc2ccc(N3CCNC(=O)C3)cc2)n1`, the INHIBITION is reported as 38.9%. `COc1cc(OC)nc(N2CCCC(c3nccn3CCN(C)C)C2)n1` (stereo unspecified) was tested, and the INHIBITION was -23.1%. With `Cc1ccc(NC(=O)CC2NC(N3CCc4ccccc43)=NC2=O)cc1` (stereo unspecified) the INHIBITION was -135%. With `Cc1nc(N2CCOCC2)nc2c1CN(C(=O)C(C)C)CC2` the INHIBITION was 56.2%. `CC1CCN(C(=O)CN2CC(c3nc(C4CC4)no3)C2)CC1` showed an INHIBITION of -20.1%. In the case of `CN1C(=O)CC[C@@H]2[C@H]1CCN2S(=O)(=O)c1cccs1`, the INHIBITION is reported as 47.1%. `O=C(NC1CC1)c1nc(Cn2c(C(F)F)nc3ccccc32)no1` was tested, and the INHIBITION was -138%. `Cc1cccn2cc(C(=O)N3CCCN(CC4CC4)C(C(C)C)C3)nc12` (stereo unspecified) gave an INHIBITION of -26.5%. `CC(C)(C)OC(=O)N1CCCN(Cc2ccon2)c2ccccc21` was tested, and the INHIBITION was 84.5%. Compound `CC(C)Oc1ncnc2c1CCN(Cc1cccs1)CC2` has an INHIBITION of -52.8%. `COc1c(CNC2CCCc3ccccc32)c(C)nn1C` (stereo unspecified) was tested, and the INHIBITION was 3.18%. For `CC1(C)CC(N(Cc2ccccc2)Cc2c[nH]cn2)CC(C)(C)N1`, the INHIBITION was 20.7%. Compound `Cc1ccccc1N1CCN(c2nc(N(C)C)nc3c2CCNC3)CC1` has an INHIBITION of 39.1%. In the case of `Cc1ccc(CN(CCN(C)C)Cc2ncc[nH]2)s1`, the INHIBITION is reported as -73.3%. `Cc1nc(C)n(CC2CCCN2Cc2nc(C)c3ccccc3n2)n1` (stereo unspecified) was tested, and the INHIBITION was 55%. With `Cc1[nH]c2ccc(Cl)cc2c1CCNc1ncnc2c1CCNC2` the INHIBITION was 52%. `O=C(O)CCC(=O)N1CCN(CC2CC2)c2ncccc2C1` was tested, and the INHIBITION was -23.3%. `CCNC(=O)C1CCCN(C(=O)Nc2ccc3c(c2)CCCN3C)C1` (stereo unspecified) showed an INHIBITION of 13.1%. Compound `COc1ccc(S(=O)(=O)N2Cc3c(CN(C)C)nn(C)c3C2)cc1` has an INHIBITION of 40.7%. For `CCC1(CNCc2ncc[nH]2)CCCC1`, the INHIBITION was 67%. For `Cc1nc(CN2CCCC2Cn2cncn2)nc2ccccc12` (stereo unspecified), the INHIBITION was -14.5%. `CC(C)NC(=O)C1(Cc2ccccc2-c2cccs2)CCNC1` (stereo unspecified) showed an INHIBITION of 68.3%. With `Cc1cccnc1C(Cc1ccsc1)NCc1cnc(N(C)C)nc1` (stereo unspecified) the INHIBITION was 66.6%. For `O=C(CSC1=NS(=O)(=O)c2cc(F)ccc2N1)Nc1ccc(Cl)c(Cl)c1`, the INHIBITION was -21.5%. Work on `CCCC(=O)N1CCCN(C(=O)c2oc(C)nc2C)CC1` yielded an INHIBITION of -111%. `CCCc1nc(N2CCCN(c3ccncc3)CC2)c2cnn(C)c2n1` gave an INHIBITION of 65%. Work on `Cc1cc(C)c(CNC(=O)N2CCCC2c2cc(C)on2)c(=O)[nH]1` (stereo unspecified) yielded an INHIBITION of -65.3%. `NCCCNS(=O)(=O)Cc1ccc(Br)cc1` gave an INHIBITION of -29.3%. Compound `Cc1nc(NCC2CC2)nc2c1COCC21CCN(S(=O)(=O)C2CC2)C1` (stereo unspecified) has an INHIBITION of 12.5%. Compound `Cc1nn(C)c(C)c1-c1ccnc(N(C)Cc2noc(C(C)C)n2)n1` has an INHIBITION of -25.3%. For `Cc1nc(CN2CCN(C(=O)C(C(C)C)n3cncn3)CC2)cs1` (stereo unspecified), the INHIBITION was -61.1%. In the case of `OCC1CCN(Cc2cc3c(cc2Br)OCCO3)CC1`, the INHIBITION is reported as -9.89%. `Cc1cccc(CN2C[C@@H](CN3CCCN(C)CC3)[C@@H](CO)C2)n1` gave an INHIBITION of -29.5%.
